High-throughput results (PubChem BioAssay)
Only some compounds are listed: those with a hit (about 3.8% of all), similar ones and a draw of the others.
ATXN2 expr inh = inhibitors of ATXN2 expression. HEK-293 ATXN2-luciferase reporter, luminescence, 24 h. Potency, µM (titrated, usually from 57 µM), inactives show at the highest dose activity change, negative = inhibition, usual class: inhibitors. 0.72% of 360,000 active. AID 1745845; also: % is scaled to controls: 0 for no effect and ±100 for the full control effect; nearly all actives have a fitted effect of over 55% in size
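ATXN2-luciferase reporter cells (luciferase flanked by upstream and downstream ATXN2 gene portions) were treated 24 h at 37 °C with compounds at up to 57 uM. SteadyGlo luminescence gave expression; GF-AFC fluorescence gave viability.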
ATXN viability = viability counter-screen for ATXN expression inhibitors; S2 cells (HEK-293 line with an ATXN2-luciferase reporter) viability, CellTiter-Fluor protease fluorescence, 24 h; Potency, µM (highest dose often 56.7 µM), hits mostly cytotoxic; 0.49% of 400,000 active; AID 651635; also: nearly all actives have a fitted effect of over 40% in size
TGFb inhibitor = blocks TGF-b signaling | HepG2 CAGA-GFP TGF-b/SMAD3 reporter, GFP fluorescence, 18 h; TGF-beta stimulated, 500 pg/mL final | Potency, µM (top dose mostly 46.1 µM), for the others: at the top dose activity, negative = inhibition, actives largely listed as inhibitors | 1.2% of 410,000 active | AID 588855; also: % is scaled to controls: 0 for no effect and ±100 for the full control effect; nearly all actives have a fitted effect of over 65% in size
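Cell-based qHTS in HEPG2 carrying a CAGA-GFP Smad reporter; compounds added before 500 pg/mL final TGF-beta, 18 h incubation at 37 degrees C, GFP fluorescence quantified per cell by imaging cytometry.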
Nrf2 block = inhibitors of Nrf2 signaling. A549 ARE-Fluc reporter, luciferase luminescence, 18-24 h. Potency, µM (top dose mostly 46 µM), for the others: top-dose activity change, negative = inhibition, most hits filed as inhibitors. 2.1% of 360,000 active; also: % is scaled to controls: 0 for no effect and ±100 for the full control effect; nearly all actives have a fitted effect of over 60% in size
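Quantitative HTS in A549 cells stably bearing an antioxidant response element-firefly luciferase construct. Inhibition of Nrf2-driven transcription was scored by luminescence after 18-24 h of compound exposure at 37 °C.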
A549 viability = kills or reduces viability of A549 cells in Nrf2 counter-screen; A549 ARE-Fluc cells, CellTiter-Fluor viability, 18-24 h; Potency, µM (series often up to 46 µM), inactives show top-dose activity change, negative = cytotoxicity, usual class: inhibitors; 0.16% of 390,000 active; AID 504648; also: % is scaled to controls: 0 for no effect and ±100 for the full control effect
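Cytotoxicity counterscreen: CellTiter-Fluor fluorescence was measured in A549 ARE_Fluc cells after 18-24 h of compound exposure in a concentration series. The subsequent BugLite luminescent read reports ARE-luciferase activity.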
HepG2 tox = counter-screen for TGF-b inhibitors: cytotoxicity in HepG2 cells | 0.76% of 410,000 active | HepG2 CAGA-GFP viability, ATP luminescence, 18 h | AID 588856 | Potency, µM (titrated, usually from 46.1 µM), for the others: at the top dose activity change, negative = cytotoxicity, hits mostly cytotoxic
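HepG2 CAGA-GFP cells (1000/well, DMEM with 1% FBS) received compound, then TGF-beta at 500 pg/mL final, and were incubated 18 hours at 37 degrees C. Viability was read by CellTiter-Glo luminescence. Media-only wells were set as complete cell-killing and DMSO as no toxicity.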
Starred values were filed as active, the others as inactive; i = inactive; ? = inconclusive; . = no result shown; ! = not confirmed by another sample; [ ] = remark or other dose. Calls follow the shape of the dose curve; as a rule, active = well fitted curve in the direction sought with a large enough effect; inconclusive = small, poorly fitted or top-dose-only effect, or another doubt; inactive = no such curve, though single readings can be large; an effect the other way counts as inactive or inconclusive. Potency is read from the fitted curve at half-maximal effect.

SMILES	ATXN2 expr inh	ATXN viability	TGFb inhibitor	Nrf2 block	A549 viability	HepG2 tox
O=C(c1cc(COc2c(F)cccc2F)on1)N1CCC(c2ccncc2)CC1	-9.5%	?	-16.0%	7.31µM*	-18.8%	-24.7%
Brc1ccc(CN2CCc3nc(Nc4ccccc4)ncc3C2)s1	10.2%	i	?	.	2.2%	-22.2%
COc1ccc(-c2cnc(OC(C)(C)C)nc2OC(C)(C)C)cc1OC	-7.0%	i	?	23.1µM*	?	-23.2%
Cc1ccc(-n2nc3c4c(cccc4c2=O)-c2ccccc2-3)cc1	?	?	19.6%	?	16.4µM*	1.4%
CCS(=O)(=O)N1CCCC(C(=O)c2ccc(OC)cc2C)C1 (stereo unspecified)	-15.6%	i	-0.2%	-13.8%	-9.1%	9.5%
COc1ccc(-c2csc3ncnc(Nc4ccc(OC)c(OC)c4)c23)cc1	?	?	10µM*	.	-6.4%	-41.1%
CCc1ccccc1N1CC(c2nc3ccccc3n2CCC2CCCCC2)CC1=O (stereo unspecified)	?	28.2µM*	?	?	?	10µM*
Cc1ccc(C(=O)CCS(=O)(=O)c2ccc(Br)cc2)cc1	-3.0%	i	?	-10.8%	-0.5%	-78.9%
CCSc1nnc(NC(=O)NC(CC)(C(F)(F)F)C(F)(F)F)s1	?	?	12.6µM*	?	?	-85.7%
CCOC(=O)c1sc(N(Cc2ccccc2)C(=O)COC(=O)c2ccc(O)cc2)nc1C	?	i	12.6µM*	-20.9%	0.2%	-96.5%
CCO[C@@H]1OC(C(=O)O)=C[C@H](c2ccc(Br)cc2)[C@H]1CCCO	10.1%	i	-0.2%	16.3%	0.4%	-12.7%
CC(=O)N/C(=C/c1ccccc1)c1ccccc1	0.9%	i	-3.5%	4.1%	-0.5%	0.9%
Cc1ccc(OCC(=O)Nc2ccc3c(c2)nc(CCN2CCN(c4ccccn4)CC2)n3C)cc1	.	?	-2.7%	.	.	-11.8%
CCN(CC)S(=O)(=O)c1ccc(N/N=C/c2ccc(O)cc2)nc1	4.2%	i	-5.7%	-7.8%	-9.7%	-21.9%
COc1ccc(NC(=O)CSc2nc3c(oc4ccccc43)c(=O)n2-c2ccccc2)cc1OC	-1.8%	17.8µM*	-2.0%	-12.4%	-10.7%	2.6%
CC(C)CNC(=O)c1coc(=O)c(Br)c1	.	.	14.1µM*	?	?	-89.4%
O=C(c1cc([N+](=O)[O-])ccc1Cl)N1CCN(Cc2ccccc2)CC1	-17.3%	i	-4.8%	-8.9%	0.8%	14.1µM*
CCN1C(=O)[C@H]2[C@@H](c3ccc(-c4ccccc4)cc3)N3CCC[C@@]3(C(=O)OC)[C@H]2C1=O	-5.3%	i	1.2%	14.6µM*	-2.1%	-6.5%
CCCCC[C@H](C)N1C[C@H](COCc2ccccc2)Oc2cc(N3CC[C@@H](N(C)C)C3)ccc2S1(=O)=O	?	28.2µM*	.	.	.	.
CCOc1ccc(CNC(=O)C2CCN(c3nnc(-n4c(C)ccc4C)s3)CC2)cc1	.	.	.	14.6µM*	1.8%	-31.6%
COc1ccc(C(=O)NC2CCCc3c2cnn3-c2ccc(C)c(C)c2)c(OC)c1OC (stereo unspecified)	?	i	-15.0%	13µM*	-10.5%	-22.2%
CCOc1ccc(CCNC(=O)c2cnc3sc(N4CCCCC4)nn3c2=O)cc1	7.0%	i	0.3%	?	-0.2%	1.8%
Cc1cccnc1CCNC(=O)c1ccc(OC2CCN(Cc3ccccn3)CC2)cc1	?	i	-15.4%	18.2%	-9.0%	-7.5%
COC(=O)c1ccc(C(=O)NC2CCCc3c2cnn3-c2ccccc2F)nc1 (stereo unspecified)	-19.3%	i	-16.1%	9.7%	-8.6%	0.9%
CCc1cccc2c(C(O)(c3c[nH]c4c(CC)cccc34)c3c[nH]c4c(CC)cccc34)c[nH]c12	.	.	?	.	.	-14.1%
SMILES	ATXN2 expr inh	ATXN viability	TGFb inhibitor	Nrf2 block	A549 viability	HepG2 tox
Cc1cccc(-n2ncc(C(=O)NCc3ccc4c(c3)OCO4)c2C2CCN(C(=O)OC(C)(C)C)CC2)c1	.	.	-24.8%	16.4µM*	-15.6%	-7.2%
CC1CCN(Cc2c(C(=O)N/N=C/c3ccc(C(F)(F)F)cc3)nnn2-c2nonc2N)CC1	-6.7%	i	?	25.9µM*	?	-53.2%
CC(C)N(C)c1ncnc2c1ncn2[C@H]1CN(CCN2CCOCC2)C[C@@H](CO)O1	10.3%	i	2.2%	.	.	7.1%
O=c1oc2cc(OCc3c(F)cccc3Cl)ccc2cc1-c1ccccn1	23.0%	i	22.5%	4.9%	-0.9%	2.5%
CN(C)c1ccc(NC(=O)CSc2n[nH]c(-c3ccncc3)n2)cc1	6.4%	i	0.3%	8.0%	-1.2%	12.1%
CN1CCC(N2CCN(C3CN(Cc4cn(Cc5cccc(C(F)(F)F)c5)nn4)S(=O)(=O)C3)CC2)CC1 (stereo unspecified)	-1.4%	?	.	.	.	.
Cc1cc(C)c(S(=O)(=O)N2CCN(S(=O)(=O)N3CCCCCC3)CC2)c(C)c1	-13.1%	i	13.2%	24.6%	2.8%	14.7%
CCOC(=O)c1ccc(N2C(=O)c3n[nH]c(C)c3C2c2ccccc2)cc1 (stereo unspecified)	7.8%	i	5.3%	?	-16.0%	-15.3%
CC(=O)Nc1cccc(NC(=S)Nc2cccc(Cl)c2Cl)c1	-25.8%	i	4.0%	-10.7%	4.3%	0.3%
O=C(Cc1ccc([N+](=O)[O-])cc1)N/N=C/c1ccc([N+](=O)[O-])o1	.	i	15.8µM*	20.6µM*	-22.4%	-114.5%
Cc1ccc(S(=O)(=O)NCCC2=CCCCC2)cc1C(N)=O	-20.8%	i	-5.1%	10.3µM*	-4.9%	-11.9%
Cc1cccc2sc(N(Cc3cccnc3)C(=O)CCc3ccccc3)nc12	.	.	11.2µM*	.	-2.6%	-33.3%
Cc1csc2ncnc(N3CCN(C(=O)Nc4ccc(OC(F)(F)F)cc4)CC3)c12	.	i	?	23.1µM*	?	-45.9%
CCCCN(CCCNC(=O)c1c(C)oc2nc[nH]c(=O)c12)Cc1ccccc1	12.4%	i	-21.3%	8.0%[9.27 µM]	2.5%	-39.7%
CCN(CC)S(=O)(=O)c1ccc(Cl)c(NC(=O)c2cc(Cl)cc(Cl)c2)c1	-19.3%	i	8.5%	-1.2%	4.9%	-14.3%
COc1ccc(-c2noc(CSc3nnc(Cc4ccccc4)n3-c3ccc(F)cc3)n2)cc1	?	.	15.8µM*	?	-28.6%	-36.4%
CCOC(=O)C1=CN(Cc2cccc(F)c2)S(=O)(=O)NC1c1ccc(F)c(Cl)c1 (stereo unspecified)	?	i	15.8µM*	?	-1.1%	-48.0%
